# In the library only some 2.2% were active in any assay of this set; here they are far more common.
# NPR1 activator = GC-A (human) enzyme activation; 370,000 compounds, 0.14% hits; P16066; HEK293 GC-A cells, cGMP TR-FRET, EC30 ANP; 0% at EC30 ANP, 100% saturating ANP; AID 1671463; activation, % at 10 µM; in the data active = activation above about 40%
# ADAM10 inh = inhibits human ADAM10 | recombinant ADAM10, EDANS/DABCYL FRET peptide cleavage, 3 h | inhibition, % at 7 µM | 370,000 compounds, 0.62% hits;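 active = inhibition above a per-campaign cutoff equal to the mean of compounds falling between control-based bounds plus 3 SD, cut at about 20% in these data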
# Target sequence (O14672 214-748 limits assumed): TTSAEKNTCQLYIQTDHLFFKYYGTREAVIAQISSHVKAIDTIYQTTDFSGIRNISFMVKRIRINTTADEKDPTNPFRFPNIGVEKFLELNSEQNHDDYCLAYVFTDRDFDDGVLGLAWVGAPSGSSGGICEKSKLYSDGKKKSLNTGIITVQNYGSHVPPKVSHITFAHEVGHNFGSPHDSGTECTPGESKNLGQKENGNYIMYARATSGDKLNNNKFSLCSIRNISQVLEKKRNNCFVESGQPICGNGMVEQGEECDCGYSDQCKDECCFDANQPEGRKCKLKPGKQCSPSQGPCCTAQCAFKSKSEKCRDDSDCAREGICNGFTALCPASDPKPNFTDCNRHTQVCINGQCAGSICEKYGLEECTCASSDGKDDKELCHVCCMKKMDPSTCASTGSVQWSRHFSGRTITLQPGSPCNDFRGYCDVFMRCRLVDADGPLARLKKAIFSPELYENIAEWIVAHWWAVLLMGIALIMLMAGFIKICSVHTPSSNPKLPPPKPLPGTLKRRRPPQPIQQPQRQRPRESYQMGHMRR
# NPR2 activator = GC-B (human) receptor activation | P20594 | HEK293-GC-B cells, CNP EC30, cGMP TR-FRET; 0% at EC30 CNP, 100% saturating CNP | activation, % at 10 µM | 370,000 compounds, 0.11% hits | AID 1920062;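 active = activation at 10 µM reaching about 35% in either raw or pattern-adjusted values, limit read from the data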
# ADAM17 inh = inhibitors of human ADAM17; AID 720648; 370,000 compounds, 0.83% hits; P78536; recombinant ADAM17, EDANS/DABCYL FRET peptide cleavage; inhibition, % at 6.95 µM;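 active = inhibition above the mean of compounds lying between control limits plus 3 SD, set per campaign, cut at about 8.5% in these data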
# proKLK7 act = activators of human kallikrein-7 zymogen; purified proKLK7, EDANS-DABCYL substrate fluorescence; 100% is mature enzyme control, 0% vehicle; 370,000 compounds, 0.9% hits; AID 652039; activation, % at 7 µM; P49862;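 active = activation above the mean of all tested compounds plus 3 SD, computed per campaign excluding outliers beyond control limits, cut at about 13% in these data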
# ADAM10 confirm = confirmation of inhibitors of human ADAM10. 2,100 compounds, 1% hits. shares compounds with ADAM10 inh. inhibition, % at 6.95 µM. ADAM10 QFRET peptide cleavage, EDANS fluorescence;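 active = inhibition above about 20% chosen separately for each screening run, limit read from the data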
# ADAM17 counter = ADAM17 inhibition, counter-screen for ADAM10 exosite hits | shares compounds with ADAM10 inh | ADAM17 QFRET peptide cleavage, EDANS fluorescence | inhibition, % at 6.95 µM | 2,100 compounds, 0.5% hits | AID 743214;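 active = mean triplicate inhibition above the solvent-only control wells' mean plus 3 SD, cut at about 12% in these data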
# Numbers stand for hits; n = inactive; x = no result given.
SMILES,NPR1 activator,ADAM10 inh,NPR2 activator,ADAM17 inh,proKLK7 act,ADAM10 confirm,ADAM17 counter
CCC1(C)Cc2ccccc2-c2nc(NN)[nH]c(=O)c21 (stereo not given),n,n,n,n,n,x,x
Cc1ccc(NC(=O)CSc2nnc(-c3cc(-c4ccc(Cl)cc4)n[nH]3)n2N)cc1,n,n,n,n,n,x,x
CCOC(=O)Cn1cc(CN2CCS(=O)(=O)N(Cc3ccccc3)C(C(=O)OC)C2)nn1 (stereo not given),n,n,n,n,n,x,x
COc1ccc2[nH]c3c(c2c1)CCN[C@]31C(=O)N(C)c2ccc(Br)cc21,n,n,n,n,n,x,x
CC(C)C1C(=O)N(Cc2cn(CCC3OCCO3)nn2)CCS(=O)(=O)N1Cc1ccc(-c2ccccc2Cl)cc1 (stereo not given),n,n,n,n,n,x,x
CCCOc1ccc(C(=O)CCC(=O)OCC(=O)N2CCN(S(=O)(=O)c3ccc(C)cc3C)CC2)cc1,n,20.8,n,n,n,n,n
CCOC(=O)c1cc(-c2ccccc2C)n(CC2CC(c3ccc(OC)cc3)=NO2)n1 (stereo not given),n,23,n,n,n,n,n
COc1ccc(CCn2c(=N)c(C(=O)NCC3CCCO3)cc3c(=O)n4ccccc4nc32)cc1 (stereo not given),n,n,n,n,n,x,x
CCCCn1c(N)c(N(CCOC)C(=O)c2cc(C)oc2C)c(=O)[nH]c1=O,n,50.8,n,n,n,n,n
COc1cc(C2c3c(-c4cc(Cl)c(C)cc4O)n[nH]c3C(=O)N2Cc2cccnc2)ccc1O (stereo not given),n,21,n,n,n,n,n
CN(C)CC(=O)N[C@H]1C[C@@H]2O[C@@H](CO)CC[C@@H]2O[C@@H]1CCc1ccc(C2=CCCCC2)cc1,n,n,n,n,n,x,x
COc1ccc(-c2nc(CN3CCN(Cc4ccccc4)CC3)c(C)o2)cc1,n,79,n,n,n,n,n
CCO[C@@H]1OC(C(=O)NCc2nc3ccccc3[nH]2)=C[C@H](c2csc3ccccc23)[C@H]1CCCO,n,20.5,n,n,n,n,n
COc1ccc(CCNC(=O)COC(=O)/C=C/c2cc(OC)ccc2OC)cc1,n,n,n,n,n,x,x
COC(=O)[C@]12C[C@H](CC(=O)NCc3cccc4ccccc34)C(=O)N(CCc3ccc(OC)c(OC)c3)C1=C[C@H](C(C)(C)C)O[C@@H]2C,n,22,n,n,n,n,n
CCOc1ccc(S(=O)(=O)NCc2ccco2)c2ccccc12,n,n,n,n,n,x,x
Clc1ccccc1CSc1nnc(-c2ccccn2)n1Cc1ccco1,n,21,n,n,n,n,n
C=CCC[C@@H](Cc1ccc(F)cc1)C(=O)OC[C@H](Cc1c[nH]c2ccccc12)NC(=O)[C@@H](CC=C)CC(=O)NCCO,n,25,n,n,n,n,n
CN1C(=O)Cc2cc(S(=O)(=O)N3CCN(c4ccc(Cl)cc4)CC3)ccc21,n,21,n,n,n,n,n
O=C(c1cc(-c2ccccc2)n[nH]1)N1CCc2c([nH]c3ccccc23)C1c1ccccn1 (stereo not given),n,27.1,n,n,n,n,n
CCc1cc2c(-c3ccccc3)cc(=O)oc2cc1OC(C)C(C)=O (stereo not given),n,n,n,n,n,x,x
Cc1ccc(S(=O)(=O)N2C[C@H]3n4c(=O)ccc(=O)n4C[C@H](OC(=O)NCc4ccccc4)[C@@]3(O)C2)cc1,n,n,n,n,n,x,x
Cc1cc(C)cc(NC(=O)C2CCN(S(=O)(=O)c3ccc4c(c3)NC(=O)C(C)S4)CC2)c1 (stereo not given),n,n,n,n,n,x,x
COc1cc(NC(=O)CSc2nc(C)cc(=O)[nH]2)cc(OC)c1,n,n,n,n,n,x,x
COc1ccc(C2(c3ccc(OC)cc3)NC(=O)N(CC(=O)Nc3ccccc3C(F)(F)F)C2=O)cc1,n,21,n,n,n,n,n
SMILES,NPR1 activator,ADAM10 inh,NPR2 activator,ADAM17 inh,proKLK7 act,ADAM10 confirm,ADAM17 counter
CCOC(=O)c1ccc(N2C(=O)c3n[nH]c(-c4ccco4)c3C2c2cccc([N+](=O)[O-])c2)cc1 (stereo not given),n,33,n,n,n,n,n
COc1cc(Cl)nn(-c2ccccc2)c1=O,n,n,n,n,n,x,x
COc1ccccc1NS(=O)(=O)c1cc(NC(=O)c2ccc(Cl)nc2)ccc1Cl,n,n,n,n,n,x,x
Nc1nnnn1/N=C/c1ccc(O)cc1,n,n,n,n,n,x,x
Cc1cc(SCC(=O)N/N=C/c2ccc(O)c(O)c2)c(C)cc1Br,n,29.4,n,n,n,n,n
Nc1nc(N)c(-c2cccc(C(F)(F)F)c2)c(Cc2cccc(C(F)(F)F)c2)n1,n,36.5,n,14.6,n,n,n
O=C(NCc1ccc(F)cc1)c1cnc(-c2ccccn2)nc1C(F)(F)F,n,66.1,n,n,n,n,n
Cc1cc(C)n(CC(O)Cn2c3ccc(Br)cc3c3cc(Br)ccc32)c(=O)n1 (stereo not given),n,20.2,n,n,n,n,n
O=C(NC1CCCCN(Cc2ccc(Cl)cc2)C1=O)C(c1ccccc1)c1ccccc1 (stereo not given),n,22,n,n,n,n,n
C/C=C/C(=O)N1CC2(CC(c3cccc(NC(=O)COc4ccc(Cl)cc4)c3)=NO2)C[C@@H]1C(N)=O (stereo not given in full),n,n,n,n,n,x,x
CN(C(=O)CNC(=O)c1ccccc1OCC(=O)Nc1ccc(Br)cc1)c1ccccc1,n,n,n,n,n,x,x
COc1ccc(-c2nnc(SC(C(=O)c3c[nH]c4ccccc34)c3ccccc3)n2N)cc1OC (stereo not given),n,22,n,n,n,n,n
O=C(c1sccc1Cl)N1CCC(n2nnc3ncccc32)CC1,n,n,n,n,n,x,x
FC(F)Sc1ccc(NC(=S)NCC2CCCCC2)cc1,n,30.7,n,n,n,n,n
CCN(CC)C(=O)C1CCCN(Cc2cccc(F)c2)C1 (stereo not given),n,79.2,n,n,n,n,n
COc1cccc2sc3ccc(NCCC4CCCN4C)cc3c(=O)c12 (stereo not given),n,n,n,n,n,x,x
COC(=O)[C@]12C[C@H](CC(=O)NCc3cccc4ccccc34)C(=O)N(Cc3ccco3)C1=C[C@H](COCc1ccccc1)O[C@@H]2C,n,22,n,n,n,n,n
O=C(CCc1ccccc1)N[C@H]1[C@H](OC(=O)c2cnccn2)CCC[C@]12C(=O)N(Cc1ccccc1)c1ccccc12,n,n,n,n,n,x,x
COC(=O)C1CN(Cc2ccc(F)cc2)CCS(=O)(=O)N1Cc1ccc(OC)cc1 (stereo not given),n,n,n,n,n,x,x
CCOc1cc(CNCCO)cc(Br)c1OCc1ccccc1Cl,n,n,n,n,n,x,x
CCOC(=O)CC(=O)CSc1nc(-c2ccc3c(c2)OCO3)cc(C(F)(F)F)c1C#N,n,x,n,x,x,x,x
CCN1CCN(Cc2ccc(NC(=O)c3cccc(-c4ccc5nc(NC(=O)C6CC6)sc5n4)c3)cc2C(F)(F)F)CC1,n,n,n,n,n,x,x

# Screens as filed in PubChem.
